In the supplement of paper PMC8047044 one finds neurite formation score data, which are given here for 28 compounds.

Where “and” joins values, the source holds several entries; their conditions need not be identical. Identical values can stand only once.

The subject of one experiment is Neuro-2a. Kind of experiment: neurite formation score, plate-normalized to DMSO control mean 5.04 (score (0-8 scale)); higher = more or longer neurites. The settings on record: 1 µM. As for the experimental part: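 Neuro-2a mouse neuroblastoma cells in PLL-coated 96-well plates were pre-treated for 1 h in DMEM(+) with each kinase inhibitor at 1 µM, then switched to serum-free DMEM(-) with inhibitor to induce neurite outgrowth and fixed about 2-3 h later. Three blinded observers scored neurite formation from 0 (no neurites) to 8 (long neurites on almost all cells).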
Take `CC[C@H](Nc1ncnc2[nH]cnc12)c1nc2cccc(F)c2c(=O)n1-c1ccccc1` [CAL-101 (Idelalisib, GS-1101)]: the neurite formation score was determined as 4.57.

`Cc1[nH]c(/C=C2\C(=O)Nc3ccccc32)c(C)c1CCC(=O)O` [TSU-68 (SU6668,Orantinib)] returned a neurite formation score of 4.57.

As for `Nc1nccc(Oc2ccc(NC(=O)c3c[nH]cc(-c4ccc(F)cc4)c3=O)cc2F)c1Cl`, the neurite formation score amounted to 3.96.

Compound `N#Cc1cccc(-c2c[nH]c3ncnc(N4CCOCC4)c23)c1` gave a neurite formation score of 5.21.

Take `C[C@@H]1CCN(C(=O)CC#N)C[C@@H]1N(C)c1ncnc2[nH]ccc12`: the neurite formation score is 4.02 and 4.69.

For `COc1cc(Nc2ncc3c(n2)-c2ccc(Cl)cc2C(c2c(F)cccc2OC)=NC3)ccc1C(=O)O` [MLN8237 (Alisertib)], the neurite formation score was found to be 4.36.

`CNC(=O)c1cccc(-c2ccc3c(N4CCOC[C@@H]4C)nc(N4CCOC[C@@H]4C)nc3n2)c1` gave a neurite formation score of 4.29.

`Cc1cc(O)c2c(c1)C(=O)c1cccc(O)c1C2=O` [Chrysophanol] yielded a neurite formation score of 4.8.

As for `CC(C)(C)c1nc2c3cc[nH]c(=O)c3c3cc(F)ccc3c2[nH]1` [Pyridone 6], the neurite formation score is 3.69.

`C[C@H]1Oc2cc(cnc2N)-c2c(nn(C)c2C#N)CN(C)C(=O)c2ccc(F)cc21` gave a neurite formation score of 4.21.

In turn, `CCOc1cc(N2CCC(O)CC2)ccc1Nc1ncc2c(n1)N(C)c1ccccc1C(=O)N2C` registered a neurite formation score of 4.69.

In turn, `O=C1NC(=O)/C(=C/c2ccc3nccc(-c4ccncc4)c3c2)S1` had a neurite formation score of 4.14.

`N[C@@H]1CCCN(c2c(/C=C3\SC(=O)NC3=O)cccc2-c2ccccc2)C1` displayed a neurite formation score of 5.36.

With `CCN(CCO)CCCOc1ccc2c(Nc3cc(CC(=O)Nc4cccc(F)c4)[nH]n3)ncnc2c1` [Barasertib (AZD1152-HQPA)], the neurite formation score was 4.69.

The subject of a further experiment is Neuro-2a. Described as above. Particulars: 0.1 µM. As for the experimental part: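 Neuro-2a mouse neuroblastoma cells in PLL-coated 96-well plates were pre-treated for 1 h in DMEM(+) with each kinase inhibitor at 0.1 µM, then switched to serum-free DMEM(-) with inhibitor to induce neurite outgrowth and fixed about 2-3 h later. Three blinded observers scored neurite formation from 0 (no neurites) to 8 (long neurites on almost all cells).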
Regarding `Cn1cc(-c2ccc3ncc(Cc4ccc5ncccc5c4)n3n2)cn1`, the neurite formation score was found to be 4.92.

`CC[C@H](Nc1ncnc2[nH]cnc12)c1nc2cccc(F)c2c(=O)n1-c1ccccc1` [CAL-101 (Idelalisib, GS-1101)] returned a neurite formation score of 4.71.

On to `COc1cc(Nc2ncc(F)c(Nc3ccc4c(n3)NC(=O)C(C)(C)O4)n2)cc(OC)c1OC` [R406 (free base)], for which the neurite formation score is 5.21.

For the compound `O=C(Cc1ccc(-c2ccc(OCCN3CCOCC3)cc2)cn1)NCc1ccccc1`, the neurite formation score was -0.243.

`Cc1[nH]c(/C=C2\C(=O)Nc3ccccc32)c(C)c1CCC(=O)O` [TSU-68 (SU6668,Orantinib)] returned a neurite formation score of 4.54.

On to `Nc1nccc(Oc2ccc(NC(=O)c3c[nH]cc(-c4ccc(F)cc4)c3=O)cc2F)c1Cl`, for which the neurite formation score stood at 4.92.

In the case of `O=C(Nc1cc(C(F)(F)F)cc(C(F)(F)F)c1)c1cc(Cl)ccc1O`, the neurite formation score is 4.76.

For `CN(C)Cc1cccc(N=C(c2ccccc2)c2c(O)[nH]c3cc(C(N)=O)ccc23)c1`, the neurite formation score is 4.54.

With `CCn1cc(-c2ccnc3[nH]c(-c4cccc(CN(C)C)c4)cc23)c(-c2ccc(NC(=O)N(C)C)cc2)n1`, the neurite formation score is 5.25.

Compound `N#Cc1cccc(-c2c[nH]c3ncnc(N4CCOCC4)c23)c1` showed a neurite formation score of 4.75.

With `Cc1cc(Nc2cc(N3CCN(C)CC3)nc(/C=C/c3ccccc3)n2)n[nH]1` [ENMD-2076 L-(+)-Tartaric acid], the neurite formation score came out at 4.76.

`Cc1cc(Nc2cc(N3CCN(C)CC3)nc(/C=C/c3ccccc3)n2)n[nH]1` registered a neurite formation score of 3.92.

`C[C@@H]1CCN(C(=O)CC#N)C[C@@H]1N(C)c1ncnc2[nH]ccc12`: the neurite formation score is 3.92 and 5.58.

The compound `COc1cc(Nc2ncc3c(n2)-c2ccc(Cl)cc2C(c2c(F)cccc2OC)=NC3)ccc1C(=O)O` [MLN8237 (Alisertib)] showed a neurite formation score of 4.58.

In the case of `CNc1nc(-c2ccc3c(N)n[nH]c3c2)cc(N2C[C@@H](C(=O)NC3CCCCC3)CC[C@H]2C)n1`, the neurite formation score turned out to be 1.42.

The compound `Nc1nccc(-c2c(-c3ccc(F)cc3)ncn2C2CCCCC2)n1` returned a neurite formation score of 5.58.

Regarding `CNC(=O)c1cccc(-c2ccc3c(N4CCOC[C@@H]4C)nc(N4CCOC[C@@H]4C)nc3n2)c1`, the neurite formation score is 4.58.

Turning to `Cc1cc(O)c2c(c1)C(=O)c1cccc(O)c1C2=O` [Chrysophanol], the neurite formation score is 4.76.

`COc1ccc(-c2ccc3ncc4c(c3c2)n(-c2ccc(N3CCNCC3)c(C(F)(F)F)c2)c(=O)n4C)cn1` displayed a neurite formation score of 4.92.

`O=C(NOCC(O)CO)c1cc(Br)c(F)c(F)c1Nc1ccc(I)cc1F` (configuration not stated) had a neurite formation score of 4.88.

On to `CC(C)(C)c1nc2c3cc[nH]c(=O)c3c3cc(F)ccc3c2[nH]1` [Pyridone 6], for which the neurite formation score amounted to 5.25.

Consider `COc1cc2ncc(-c3ccccc3)nc2cc1OC` [Tyrphostin AG 1296], for which the neurite formation score was found to be 5.04.

Turning to `N#CC[C@H](C1CCCC1)n1cc(-c2ncnc3[nH]ccc23)cn1` [Ruxolitinib phosphate], the neurite formation score is 4.92.
